# High-throughput results from PubChem BioAssay.
# Sampled rows, rich in hits. Any-hit rate of the full collection: about 2.5%.
# TROY signal inh: inhibitors of TROY-driven NF-kB signaling, primary screen, Q293 LMP1-TROYcd cells, NF-kB luciferase, uHTS | Q293 LMP1-TROYcd NF-kB luciferase reporter, 4 h | actives 0.98% (n = 360,000) | AID 1347056, 2019 | inhibition, % at 10 µM;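 active = compounds whose plate-normalised and pattern-corrected inhibition of the luciferase reporter signal at the single screening dose is 50% or more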
# LMP1 NFkB inh: EBV LMP1-driven NF-kappaB luciferase reporter inhibitors, primary screen, cell-based, luminescence, single point; LMP1-induced NF-kappaB luciferase reporter cells; inhibition, % at 12.5 µM; actives 0.69% (n = 350,000); AID 504558, 2011; in the data active = inhibition above about 41%; inconclusive = no clear call, values can overlap the other calls;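 note: 0% = neutral control wells and 100% = reference inhibitor control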
# LGR2 inh: inhibitors of bursicon-induced LGR2 CRE-luciferase signal, primary screen, cell-based, HEK293, CRE-luciferase reporter, bursicon stimulation | bursicon-stimulated, 4 h | Drosophila bursicon receptor LGR2 (rickets) | inhibition, % at 9.99 µM | AID 720647, 2013 | actives 0.35% (n = 380,000);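 active = drop in luminescence signal, shown as inhibition above about 50% in the replicate tests, limit read from the data, passing the limit was not always enough; inconclusive = probably only some replicates passing the limit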;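 note: agonist challenge used bursicon conditioned medium at about half maximal strength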
# EWS-Fli inh: EWS/Fli-driven NR0B1 reporter inhibitors, primary screen, A673 cells, NR0B1 luciferase, luminescence, MLPCN library. viability-normalised. inhibition, % at 12.6 µM. actives 0.67% (n = 350,000). AID 651661, 2012;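 active = mean inhibition of at least 50% after viability correction, with every replicate also passing that limit; inconclusive = mean reaches 50% but only one of two replicates passes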;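 note: firefly luciferase signal divided by Alamar Blue viability fluorescence both relative to DMSO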
# TWEAK Fn14 block: inhibitors of TWEAK-Fn14 signaling, primary screen, luciferase reporter cells, uHTS | actives 2% (n = 360,000) | TWEAK-stimulated Fn14 reporter cells, luciferase luminescence, 8 h | inhibition, % at 10 µM; in the data active = inhibition above about 50%
# DNA binding: DNA binders by acridine orange displacement, dose response, counter-screen for EWS/Fli inhibitor project, biochemical, fluorescence polarization, cherry-pick; shares compounds with EWS-Fli inh; AC35, µM (highest dose often 68 µM), for inactives: top-dose activity change, negative = DNA binding; actives 2% (n = 640); AID 720586, 2013; salmon sperm DNA acridine orange fluorescence polarization;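 active = fitted curve reaches a 35% signal fall AC35 below twice the sample's top valid tested dose, actives reach about 48 µM in these data; inactive = the rest, including activity in the rising direction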;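 note: lower polarization ratio signals compound binding to DNA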
# * marks the source's active call; other numbers are inactive results; ? = inconclusive; . = not tested or not shown; [ ] = another dose, or the depositor's remark.
SMILES,TROY signal inh,LMP1 NFkB inh,LGR2 inh,EWS-Fli inh,TWEAK Fn14 block,DNA binding
CCOC(=O)C1=C(C)NC(C)=C(C(=O)OC)C1c1cccc(Cl)c1Cl (configuration not stated),4.6,-4.1,2.8,-22.7,-36.7,.
CC1=NC(=O)C(N=Nc2cccc(C(=O)O)c2)N1c1ccccc1 (configuration not stated),-65.4,36.7,.,63.7*,49.5,8.1%
CC(=O)Oc1ccc(-c2ccc(C(=O)Nc3cccc(S(=O)(=O)N4CCOCC4)c3)cc2)cc1,38.3,-7.1,44.3,59.2*,3.9,-7.2%
COc1ccc(C(=O)OCC(=O)Nc2ccc(Cl)c(C(F)(F)F)c2)c(OC)c1OC,39.2,21.8,1.6,73.0*,40.2,6.0%
COc1ccc(/C=C2/SC(=S)N(CCCC(=O)Nc3ccccc3C(=O)O)C2=O)cc1,75.2*,16.6,-2.5,63.9*,91.7,-0.3%
C[C@@H]1CN([C@@H](C)CO)C(=O)c2cc(NC(=O)Cc3cn(C)c4ccccc34)ccc2O[C@H]1CN(C)C(=O)Nc1ccc(F)cc1,.,.,31.7,2.0,.,.
COc1ccc(S(=O)(=O)n2nc(-c3cc(OC)c(OC)c(OC)c3)cc2N)cc1OC,4.4,-0.6,9.4,20.0,2.1,.
Clc1ccccc1CN(Cc1ccco1)Cc1nnnn1C1CCCC1,2.9,6.0,.,.,6.9,.
COc1cc(/C=C/C(=O)/C=C(O)/C=C/c2ccc(O)c(OC)c2)ccc1O,7.6,-13.7,17.9,80.9*,16.4,29.8µM*
OCC1OC(n2ccc3c2ncn2ncnc32)C(O)C1O (configuration not stated),-21.7,13.1,-17.7,70.7*,-5.2,-10.3%
c1cc2cc(-c3c(-c4ccc5c(c4)OCO5)noc3-c3ccsc3)ccc2[nH]1,-52.2,-48.5,-114.3,-97.3,-21.9,.
C[C@]12C=CC(=O)N1CCc1c2[nH]c2ccccc12,.,.,.,2.2,.,.
O=S(=O)(Nc1cccc(-c2ccc3nncn3n2)c1)c1ccc(Cl)s1,-0.5,4.7,-3.7,-11.4,3.2,.
COc1ccc(S(=O)(=O)N2CC[C@@H]3[C@@H](CO)Nc4ccc(-c5ccc(C#N)cc5)cc4[C@@H]32)cc1,.,.,-1.1,60.3*,.,-9.5%
Cc1ccc(/C=N/Nc2ccc3ccccc3n2)o1,24.4,10.4,?,52.8*,85.9*,-1.9%
Cc1noc(C)c1S(=O)(=O)Nc1ccc2c(c1)C(=O)N([C@@H](C)CO)C[C@H](C)[C@H](CN(C)Cc1ccc(C(F)(F)F)cc1)O2,.,.,-5.4,6.2,.,.
C[C@H](CO)N1C[C@H](C)[C@@H](CN(C)S(=O)(=O)c2cn(C)cn2)Oc2c(cccc2N(C)C)C1=O,.,.,5.1,0.8,.,.
C[C@H](CO)N1C[C@H](C)[C@H](CN(C)Cc2ccc(C(F)(F)F)cc2)Oc2c(NS(=O)(=O)c3ccc(Cl)cc3)cccc2C1=O,.,.,9.6,59.7*,.,10.1%
Cc1nn(-c2ccc(F)cc2)c2nc(N)c(C#N)c(-c3ccc(O)c(O)c3)c12,8.9,-3.1,-3.6,57.1*,8.1,3.0%
Cc1noc(C)c1S(=O)(=O)Nc1ccc2c(c1)C(=O)N([C@@H](C)CO)C[C@H](C)[C@@H](CN(C)C(=O)NC(C)C)OCCCC[C@@H](C)O2,.,.,-17.0,24.2,.,.
C(=Cc1c[nH]c2ccccc12)c1ccc2ccccc2n1,33.5,13.1,88.6*,67.4*,73.3*,9.2%
CCOc1ccc2nc(N3C(=O)CNC3=S)sc2c1,45.0,17.4,8.5,15.6,-10.8,.
COc1cccc(CNC(=O)C[C@H]2CC[C@@H](NS(=O)(=O)c3ccccc3OC)[C@@H](CO)O2)c1,.,.,12.9,-0.3,.,.
O=C(O)CN1C(=O)/C(=C\c2ccccc2OCc2ccc(Cl)cc2Cl)SC1=S,79.9*,44.1*,-11.7,59.1*,97.5*,-5.8%
CN[C@H]1CCc2cc(OC)c(OC)c(OC)c2-c2ccc(N(C)CC(OC)OC)c(=O)cc21,-12.4,1.1,1.7,42.6,7.6,.
SMILES,TROY signal inh,LMP1 NFkB inh,LGR2 inh,EWS-Fli inh,TWEAK Fn14 block,DNA binding
N/C(=N\OC(=O)c1ccccc1[N+](=O)[O-])c1ccccn1,14.4,20.1,19.7,-60.2,34.4,.
COc1ccc(C/C(N)=N/OC(C)=O)cc1OC,-17.5,-10.8,-6.3,82.9*,12.6,-5.1%
COc1ccc(-c2sc3ccccc3c2-c2ccc(OCCN3CCCCC3)cc2)cc1,-8.6,-10.7,-3.9,59.0*,-8.0,-4.1%
COc1cccc(-c2ccc([C@@H]3[C@@H](CO)N4C(=O)CN(C(=O)CN5CCOCC5)C[C@H]34)cc2)c1,.,.,-14.0,3.6,.,.
O=C(Nc1ccccc1)[C@@H]1[C@@H](CO)[C@@H]2Cn3c(cccc3=O)[C@@H]2N1C(=O)C1CCC1,.,.,-9.7,-7.9,.,.
CCOC(=O)C[N+](C)(C)CCOC1CC2CCC1(C)C2(C)C (configuration not stated),1.7,-0.6,0.1,.,-2.3,.
COc1ccc([Si](C)(C)[C@H]2[C@H](CCO)O[C@@]3(C(=O)N(c4ccccc4)c4ccccc43)[C@@H]2C)cc1,.,.,.,57.9*,.,1.9%
Cc1c(Cl)cccc1NC(=O)CCC(=O)N/N=C/c1ccc[nH]1,1.1,12.6,10.0,57.8*,-12.4,-12.9%
O=C(N[C@@H]1C=C[C@H](CC(=O)N2CCCCC2)O[C@@H]1CO)c1ccccn1,.,.,20.3,0.1,.,.
CN1c2ccc(-c3ccc(C#N)cc3)cc2[C@H]2[C@H](CCN2S(=O)(=O)c2cccc(F)c2)[C@H]1CO,.,.,29.8,60.0*,.,-12.1%
C[C@@H]1CN([C@H](C)CO)C(=O)CCCn2nncc2CO[C@@H]1CN(C)C(=O)Nc1cccc(Oc2ccccn2)c1,.,.,-18.7,-9.4,.,.
COc1cc(NC(=O)COc2ccc(Cl)cc2)ccc1NC(=O)C(C)C,0.9,3.5,-11.5,1.2,-6.7,.
COc1ccc(S(=O)(=O)Nc2cccc3c2O[C@H](CN(C)Cc2ccc(C(=O)Nc4ccccc4N)cc2)[C@H](C)CN([C@@H](C)CO)C3=O)cc1,.,.,1.8,56.7*,.,-10.1%[56 µM]
COc1ccc(C(=O)NC(=S)Nc2cccc(S(=O)(=O)N3CCOCC3)c2)cc1,8.7,-4.9,1.4,29.3,2.5,.
Cc1cc(C)cc(C(=O)NC(=S)Nc2ccc(Cc3ccncc3)cc2)c1,16.0,-5.3,4.7,65.6*,-1.1,-4.4%
COc1cc2oc3cc(C#Cc4ccc(N)cc4)ccc3c(=O)c2cc1OC,-4.7,8.6,.,55.5*,7.1,0.8%
CN(C)c1ccc(N=Nc2ccccc2Br)cc1,46.8,-62.8,?,52.8*,76.6*,-5.2%
COc1ccc(S(=O)(=O)N2CC[C@@H]3[C@H](CO)Nc4ccc(-c5ccc(C#N)cc5)cc4[C@@H]32)cc1,.,.,0.5,56.7*,.,4.7%
